Most compounds without a hit are left out; they make up all but 2.5% or so of the library.
rCAG RNA binder = binders of r(CAG) RNA repeats, primary screen, biochemical, fluorescence; r(CAG) RNA repeat, TO-PRO-1 dye displacement fluorescence; inhibition, % at 3 µM; actives 1.3% (n = 370,000); AID 651821, 2012;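 active = inhibition above the plate cutoff, the mean of all test compounds on that plate plus 3 SD, cut at about 35% in these data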;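 also: higher means more dye released from RNA so lower well fluorescence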
Exocytosis inh = LAMP-1 surface exposure blockers, TALL-104 cells – cell-based, flow cytometry, MLPCN library, primary screen | TALL-104 LAMP-1 surface exposure; cells stimulated with thapsigargin and PMA | inhibition, % at 10 µM | actives 0.66% (n = 360,000) | AID 651702, 2012;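 active = inhibition above about 55%, limit read from the data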
PG9 Ab binder = binders of HIV-1 gp120 antibody PG9, primary screen, biochemical, TR-FRET; actives 0.43% (n = 360,000); AID 624416, 2012; HIV-1 gp120 / PG9 antibody interaction; inhibition, % at 6.7 µM; TR-FRET gp120-PG9 antibody binding; in the data active = inhibition above about 8.5%
ABCB6 inh MLPCN = ABCB6 transporter inhibitors, primary screen, K562-ABCB6 cells, flow cytometry, MLPCN library. actives 0.19% (n = 360,000). AID 602162, 2011. K562-ABCB6 porphyrin accumulation, 1 h; stronger effect = lower value. ATP-binding cassette sub-family B member 6 (Homo sapiens), Q9NP58. fluorescence ratio to DMSO, % at 10 µM;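 active = fluorescence ratio to DMSO below 75%, the collection mean minus 3 SD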;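 also: signal is porphyrin accumulated inside mitochondria; lower ratio means ABCB6 inhibition with less porphyrin fluorescence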
ABCB6 inh CP1 = ABCB6 transporter inhibitors, confirmation, K562-ABCB6 cells, flow cytometry, cherry pick 1 | shares compounds with ABCB6 inh MLPCN | K562-ABCB6 porphyrin accumulation, 1 h; stronger effect = lower value | ratio response (% of DMSO), % at 10 µM | 700 tested, under 10 active | AID 602430, 2012;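 active = repeat-averaged ratio response below 75% of DMSO, the collection mean minus 3 SD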;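 also: median porphyrin fluorescence at 575 nm with 488 nm excitation from mitochondria; lower ratio means less porphyrin signal so ABCB6 inhibition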
Large screens that a line does not name were inactive (follow-up assays come after a bar, where shown).

COCc1nnc(NC(=O)c2c(-c3c(Cl)cccc3Cl)noc2C)s1	ABCB6 inh MLPCN 67 | ABCB6 inh CP1 inactive
COc1cc2c(C(=O)NCCN(C)C)cn(CC(C)C)c(=O)c2cc1OC	ABCB6 inh MLPCN 69 | ABCB6 inh CP1 inactive
CC(Sc1nc2ccccc2c(=O)n1C)C(=O)N(C)C1CCCCC1 (configuration not stated)	ABCB6 inh MLPCN 74 | ABCB6 inh CP1 inactive
CC(=O)c1cccc(NC(=O)C2(C)Cc3c(-c4cccc(C(F)(F)F)c4)ccnc3O2)c1 (configuration not stated)	none | ABCB6 inh CP1 inactive
Cc1ccc(-c2nnc(N)s2)cc1	ABCB6 inh MLPCN 69 | ABCB6 inh CP1 inactive
CSCC[C@H](NS(=O)(=O)c1ccc(C(C)=O)cc1)c1nnc2ccccn12	none
Cc1ccccc1S(=O)(=O)N1CCCc2nc(C)c(C)cc21	none (no result: Exocytosis inh, ABCB6 inh MLPCN)
CC(C)(C)CN1CCC(Oc2cccc(C(=O)N3CCNC(=O)C3(C)C)c2)CC1	ABCB6 inh MLPCN 14 | ABCB6 inh CP1 inactive
COc1cccc(-c2nnc(SCC3CNC(=O)O3)n2-c2ccc(Cl)cc2)c1 (configuration not stated)	ABCB6 inh MLPCN 67 | ABCB6 inh CP1 inactive
O=C(Nc1cccc(Oc2ccccc2)c1)C1Cc2c(-c3ccccc3)ccnc2O1 (configuration not stated)	none | ABCB6 inh CP1 inactive
Cc1cc2occ(CC(=O)N(C)CC(=O)Nc3ccccc3Cl)c2cc1C	none
CC(=O)Nc1cccc(-c2ccnc3c2CC(C(=O)Nc2ccccc2)O3)c1 (configuration not stated)	none
O=C(c1ccc(CS(=O)c2ccccc2Cl)o1)N1CCN(c2ccccn2)CC1 (configuration not stated)	none
CCOc1ccc(C(=O)CCC(=O)Nc2cc(C)ccn2)cc1	ABCB6 inh MLPCN 74 | ABCB6 inh CP1 inactive
CN1c2ccccc2C(O)=C(C(=S)Nc2ccccc2)S1(=O)=O	none
CC(=O)c1cccc(-c2ccnc3c2CC(C(=O)Nc2cccc(Oc4ccccc4)c2)O3)c1 (configuration not stated)	none | ABCB6 inh CP1 inactive
CCn1c(SCC(=O)Nc2ccc(F)cc2)nnc1-c1cnccn1	none
NC(=O)C(c1ccc(Cl)cc1)c1ccc(Sc2ccccc2)nn1 (configuration not stated)	ABCB6 inh MLPCN 73 | ABCB6 inh CP1 inactive
CCC(Oc1ccccc1)C(=O)Nc1ncc([N+](=O)[O-])s1 (configuration not stated)	none
Cn1c(SCC(=O)N2CCCC2=O)nc2ccccc21	none
O=C(Nc1ccc(Cl)cc1)Nc1ccc(S(=O)(=O)Nc2ncccn2)cc1	none
O=C(CC(c1ccc(F)cc1)c1ccco1)N1CCOCC1 (configuration not stated)	ABCB6 inh MLPCN 72 | ABCB6 inh CP1 inactive
O=C(Nc1cccc(Oc2ccccc2)c1)C1Cc2c(-c3ccco3)ccnc2O1 (configuration not stated)	ABCB6 inh MLPCN 69 | ABCB6 inh CP1 inactive
COC(=O)C1CCN(C(=O)Cc2ccccc2OC)CC1	ABCB6 inh MLPCN 72 | ABCB6 inh CP1 inactive
CC1(C(=O)Nc2cccnc2)Cc2c(-c3ccc4c(c3)OCO4)ccnc2O1 (configuration not stated)	none | ABCB6 inh CP1 inactive
Cc1nc(C(F)(F)F)ccc1C(=O)N1CCCC(C)(C(=O)O)C1 (configuration not stated)	none
O=C(NCCc1csc(-c2cccnc2)n1)c1ccc(Cl)cc1	ABCB6 inh MLPCN 74 | ABCB6 inh CP1 inactive
Cc1sc(NC(=O)CCCC(=O)O)c(C(N)=O)c1-c1ccccc1	none
CC(=O)c1cccc(-c2ccnc3c2CC(C(=O)Nc2cccc(N(C)C)c2)O3)c1 (configuration not stated)	none | ABCB6 inh CP1 inactive
Cc1cccc(CC(=O)NCCS(=O)(=O)N2CCN(c3cccc(Cl)c3)CC2)c1	none
